Whole data set: some 68,000 sequences, median “fluorescence intensity (a.u.)” near 9,100, cut for the highest 2% near 16,000. Only a selection was taken, and the highest values are over-represented in it overall.

Our source for the binding signal values is article PMC7819943, “Rice protein-binding microarrays: a tool to detect cis-acting elements near promoter regions in rice”.

For this test, the target named is OsWRKY34 (Oryza sativa, UniProt Q0JBA9 1-250). Description: protein-binding microarray (RPBM); PBS, 2% BSA, 51.3 ng/ul salmon testes DNA, 50 uM zinc acetate, 200 nM TF, 25 C, 1 h; high values mean tight binding. The settings on record: protein: recombinant; tags: N-terminal polyhistidine and DsRed monomer fusion (pET32a); label: CyDye5-dUTP incorporated in the synthesized complementary strand; 3' TTTTT single-stranded linker to array surface; dsDNA, one strand shown. The gist of the method: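 Binding signal is defined as the fluorescence intensity of each feature in arbitrary units, read on an Axon 4000B scanner. Transcription factors with N-terminal polyhistidine and DsRed fusions came from E. coli BL21-CodonPlus and were purified on Ni–NTA. They were incubated at 200 nM for 1 h at 25 °C on a custom Agilent array that had been made double-stranded with Cy5-dUTP, with 50 µM zinc acetate present, and the array was washed.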
Sequence of OsWRKY34 (Q0JBA9 entry or part of it): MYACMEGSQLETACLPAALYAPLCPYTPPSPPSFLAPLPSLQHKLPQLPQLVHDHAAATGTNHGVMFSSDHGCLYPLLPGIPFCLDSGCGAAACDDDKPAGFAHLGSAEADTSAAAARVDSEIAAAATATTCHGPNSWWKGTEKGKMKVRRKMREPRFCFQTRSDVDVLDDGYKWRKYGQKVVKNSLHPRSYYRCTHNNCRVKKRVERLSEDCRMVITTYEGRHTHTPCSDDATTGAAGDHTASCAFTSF
Turning to “GGTTGGTGTGGACCTTGCCCATTGTGAAACTTTGGTCAAACGGAGTCACCTAGTGCAG”, the binding signal is 8070 fluorescence intensity (a.u.). In the case of “CGGGGAAGGAGAGGGGCGTTAGGGAGGAGGGGCGCACAGACGGAGTCACCTAGTGCAG” it was 16800 fluorescence intensity (a.u.); in that of “TGGTTTGGTTTGCTTCTTCTCTGCTTCAACGGTTGGTCGACGGAGTCACCTAGTGCAG”, 16900 fluorescence intensity (a.u.). Regarding “CCTTGTATTCGGCCCGCACACGCCAACCTGTCCTGTTCTGCGGAGTCACCTAGTGCAG”, the binding signal is 9600 fluorescence intensity (a.u.).

On to “CCGCCATCGCTACCCTCGGTCGTCGCTTGCCCCGACGACCCGGAGTCACCTAGTGCAG”, for which the binding signal is 8180 fluorescence intensity (a.u.).

As for “GTCGGCGCCCATAGTTTTTTTCCGCAAGGGTTTTCTACGTCGGAGTCACCTAGTGCAG”, the binding signal was 8810 fluorescence intensity (a.u.). With “GTGGGTGGAGGAAGCGGATAGGGAGAGGGGTGTGGGGCGGCGGAGTCACCTAGTGCAG”, the binding signal was 16000 fluorescence intensity (a.u.). On to “TCCCTAAATGTTTGACACCGTTGACCTTTTTAAAACATTTCGGAGTCACCTAGTGCAG”, for which the binding signal is 17800 fluorescence intensity (a.u.). For “GGCGGCGGCGGAGGAGGAGGAGGGGAGGGGAGCACGAGCGCGGAGTCACCTAGTGCAG”, the binding signal is 17400 fluorescence intensity (a.u.). Regarding “TATTTTTTGCATTTTGCTCCCTGATTTGAACTGTATTTCTCGGAGTCACCTAGTGCAG”, the binding signal is 8660 fluorescence intensity (a.u.). Take “TATGACGCCGTTGACTTATTGACTAACGTTTGACCATTCGCGGAGTCACCTAGTGCAG”: the binding signal is 21500 fluorescence intensity (a.u.). In the case of “TCACCCTTCACCTGCATGATCCTCTCTTTTTCAATCCCTCCGGAGTCACCTAGTGCAG” it was 9340 fluorescence intensity (a.u.); in that of “ACCTAATATTTCCCGTGTTCTCTTCTACGAAAACGTATTTCGGAGTCACCTAGTGCAG”, 10500 fluorescence intensity (a.u.); in that of “CCCCTATTTTGTTACCTCATTATTCTCGTATTCCCCTTTTCGGAGTCACCTAGTGCAG”, 9810 fluorescence intensity (a.u.). The result for “CAGACTTTTCAGCTTCGGTTTCCCTTGTTTCTGATCTTTCCGGAGTCACCTAGTGCAG” reads 8440 fluorescence intensity (a.u.); that for “AATCTTTTATACATATAATCCCTCCGTTTCTAAATATTTACGGAGTCACCTAGTGCAG”, 8110 fluorescence intensity (a.u.); that for “TGTTATTATGTTTCAGGAATACTTCCTCTGGTTATAAATACGGAGTCACCTAGTGCAG”, 9850 fluorescence intensity (a.u.).

Take “GTTCTCTTTTTTGTTTGTCTTTCCTAGTGCAATATGTTTCCGGAGTCACCTAGTGCAG”: the binding signal is 10700 fluorescence intensity (a.u.). In the case of “CCAGCTGTGTGTGTGCACGCGGTTTTCCAATCGATTCTTCCGGAGTCACCTAGTGCAG” it was 9270 fluorescence intensity (a.u.). For “CCAAAAACCTCTACTCTTCCGCGTCTTGGAAAATTCTTCTCGGAGTCACCTAGTGCAG”, the binding signal was 9300 fluorescence intensity (a.u.). The result for “TTGCAACGGATTTTACTGGGCTTATGGGCTTCTTTTATTGCGGAGTCACCTAGTGCAG” reads 9700 fluorescence intensity (a.u.); that for “CGGGTTCAATATATTGTTTTTTTTAAGACTGGTTCAATATCGGAGTCACCTAGTGCAG”, 8880 fluorescence intensity (a.u.).

In the case of “TATTGACTTTGGTCAAAGTCAAACTGTTTTAAATTTCACTCGGAGTCACCTAGTGCAG”, the binding signal is 10500 fluorescence intensity (a.u.). For “CCTCTTCGAAGCCGTGAAATCTCAGCCGTCCATCCATGATCGGAGTCACCTAGTGCAG”, the binding signal is 9040 fluorescence intensity (a.u.). Turning to “GCCTCGCCCTCGCGTCGTCACCTCTCGCCATGGCCCACTACGGAGTCACCTAGTGCAG”, the binding signal is 9950 fluorescence intensity (a.u.). As to “CGTCACTTTTTTTTCTCCCCTATTTCTTTTCTCCTTTTCTCGGAGTCACCTAGTGCAG”, the binding signal was 10900 fluorescence intensity (a.u.). In the case of “GACGCCGTTAACTTTTTCTCACATGTTTAACCATTCGTCTCGGAGTCACCTAGTGCAG” it was 12700 fluorescence intensity (a.u.); in that of “AAGGGTTATCGACCTACGCCTGCTGGCCCTTTTCGGCTTTCGGAGTCACCTAGTGCAG”, 9300 fluorescence intensity (a.u.); in that of “GTTGACTTTTTTTAAAATATGTTTGACCGTTCATATTATTCGGAGTCACCTAGTGCAG”, 8770 fluorescence intensity (a.u.).

Take “AGCTCATCACTTCTTCTTGCATGCATGCACTACCGTCGGCCGGAGTCACCTAGTGCAG”: the binding signal was 10400 fluorescence intensity (a.u.).

For “GGGGTTTTTCTTATGTTAGTATATGTGTGGGATGTGTGAACGGAGTCACCTAGTGCAG”, the binding signal is 16800 fluorescence intensity (a.u.). The result for “CCTTCGACCCGTCCCCTCACAAACGGCCGTTTCCCTCCCGCGGAGTCACCTAGTGCAG” reads 9230 fluorescence intensity (a.u.); that for “ACCGCACAGAGAGGGAGGAGGCGGGGAGGACGGTGAGGGGCGGAGTCACCTAGTGCAG”, 10500 fluorescence intensity (a.u.); that for “GGGTCGGTTTCTCTCTTGCTGTCTTCTCGATCGATCGATGCGGAGTCACCTAGTGCAG”, 20200 fluorescence intensity (a.u.). On to “ACACCGCACCGCCGCAATCGTTGGCACAAGCTACAACCCTCGGAGTCACCTAGTGCAG”, for which the binding signal is 8540 fluorescence intensity (a.u.).

With “CTCGCTCACTCGGTCAGCTGCACACACACTGCACTTCGGCCGGAGTCACCTAGTGCAG”, the binding signal is 9820 fluorescence intensity (a.u.). In the case of “ACCTAGATCCACCTCGTTAGTTTATTTTGTGAGAGTGCTCCGGAGTCACCTAGTGCAG” it was 9140 fluorescence intensity (a.u.). The result for “CTGCTCGGAGCACACACAACCACCACTCACCACCAACATGCGGAGTCACCTAGTGCAG” reads 9280 fluorescence intensity (a.u.); that for “TCTTCCTCATGCGATTTGGTTGGTTGGTTTGACGCTACACCGGAGTCACCTAGTGCAG”, 13600 fluorescence intensity (a.u.). In the case of “GGGTGGAGGAGGTGGGGAGGCCGGCGAGACTCATGTGCGGCGGAGTCACCTAGTGCAG” it was 13100 fluorescence intensity (a.u.); in that of “ACCTGTTTCGTTCGTCCACGCCAGCGCCAACCGGACATGACGGAGTCACCTAGTGCAG”, 9460 fluorescence intensity (a.u.). In the case of “GTTTGTGTTCTTGGATTGGGTTGGGTTGGGTTGGTGAGGTCGGAGTCACCTAGTGCAG”, the binding signal was 17600 fluorescence intensity (a.u.). In the case of “CGATGAGGAGGAGGAGGGGCAACAGTGTTAGGGTGGATTTCGGAGTCACCTAGTGCAG” it was 12100 fluorescence intensity (a.u.); in that of “AATGTATGACACCGTTGACTTCTTGACCAACGTTTAACCACGGAGTCACCTAGTGCAG”, 18700 fluorescence intensity (a.u.).
